The values that follow come from ChEMBL document CHEMBL3988442, “University of Dundee, Small-Polar-MMV Screening Library” (2021).

What all share (set-up): scale not given: direction of the effect not stated beside the values
Assay [1] concerns the target Protein translocase subunit SecA (Escherichia coli (strain K12)) (UniProt P10408). Kind of assay: Assay to Identify E. coli SecA ATPase Inhibitors. Particulars: 30 µM. The class given is functional.
Assay [2] addresses T1, Ubiquitin-activating enzyme e1, putative (Leishmania donovani (strain BPK282A1)) (UniProt E9BSI1).
T1 sequence (whole entry): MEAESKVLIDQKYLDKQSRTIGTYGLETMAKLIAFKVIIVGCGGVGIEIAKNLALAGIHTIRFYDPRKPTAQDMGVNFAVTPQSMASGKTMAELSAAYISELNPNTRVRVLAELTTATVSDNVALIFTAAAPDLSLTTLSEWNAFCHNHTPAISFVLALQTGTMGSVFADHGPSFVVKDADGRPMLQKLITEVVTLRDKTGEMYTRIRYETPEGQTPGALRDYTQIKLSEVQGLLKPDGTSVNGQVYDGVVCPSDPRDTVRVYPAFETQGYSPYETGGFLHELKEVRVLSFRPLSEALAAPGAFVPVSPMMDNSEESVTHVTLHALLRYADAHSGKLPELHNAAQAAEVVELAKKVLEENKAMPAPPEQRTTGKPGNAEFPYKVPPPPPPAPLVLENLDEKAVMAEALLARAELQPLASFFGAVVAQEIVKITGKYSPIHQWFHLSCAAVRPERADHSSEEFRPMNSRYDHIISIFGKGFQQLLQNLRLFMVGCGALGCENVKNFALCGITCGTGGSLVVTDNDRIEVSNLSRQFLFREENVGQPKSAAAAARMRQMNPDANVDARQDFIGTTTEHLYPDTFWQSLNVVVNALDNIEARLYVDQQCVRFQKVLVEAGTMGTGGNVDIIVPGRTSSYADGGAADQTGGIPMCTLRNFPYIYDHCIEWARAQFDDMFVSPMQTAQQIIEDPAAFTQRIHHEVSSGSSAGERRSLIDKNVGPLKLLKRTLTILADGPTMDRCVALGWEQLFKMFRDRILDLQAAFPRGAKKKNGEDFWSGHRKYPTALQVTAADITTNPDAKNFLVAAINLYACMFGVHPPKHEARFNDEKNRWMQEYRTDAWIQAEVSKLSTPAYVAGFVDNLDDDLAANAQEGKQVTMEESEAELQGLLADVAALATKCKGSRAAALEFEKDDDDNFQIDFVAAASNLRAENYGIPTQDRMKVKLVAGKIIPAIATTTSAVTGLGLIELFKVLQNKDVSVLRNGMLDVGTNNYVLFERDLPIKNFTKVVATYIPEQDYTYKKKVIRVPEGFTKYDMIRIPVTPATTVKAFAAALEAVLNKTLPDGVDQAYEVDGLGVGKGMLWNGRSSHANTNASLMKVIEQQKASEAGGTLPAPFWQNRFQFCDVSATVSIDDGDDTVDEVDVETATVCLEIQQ
Nature of the assay: Leishmania donovani Ubiquitin Activating Enzyme (LdE1). It is filed as functional. Particulars: 30 µM.

Assay [3] addresses AMP-activated protein kinase, AMPK (Homo sapiens) (UniProt P54646+O43741+P54619+Q9UGJ0+Q9Y478+Q13131+Q9UGI9). Nature of the assay: AMP-dependent Kinase enzyme assay. An in vitro enzyme assay that detects ADP turnover that is directly proportional to AMPK activity. This uses naive AMPK that is activated during the assay with MK-8722. The class given is functional. Particulars: 30 µM.

Assay [4] concerns the target Sialic acid-binding Ig-like lectin 9 (Homo sapiens) (UniProt Q9Y336). Nature of the assay: Hs-Siglec9 ALPHAscreen SOP 20170721. Particulars: 10 µM. (In general: Bead proximity is the source of the signal in Alpha formats.)
In another assay the test system is Trypanosoma cruzi. Kind of assay: Trypanosoma cruzi phosphomannomutase and mannose-1-phosphate guanylyltransferase assay. It is filed as functional. Particulars: 10 µM.
Assay [5] deals with T2, Arginase-2, mitochondrial (Homo sapiens) (UniProt P78540).
T2 sequence (whole entry): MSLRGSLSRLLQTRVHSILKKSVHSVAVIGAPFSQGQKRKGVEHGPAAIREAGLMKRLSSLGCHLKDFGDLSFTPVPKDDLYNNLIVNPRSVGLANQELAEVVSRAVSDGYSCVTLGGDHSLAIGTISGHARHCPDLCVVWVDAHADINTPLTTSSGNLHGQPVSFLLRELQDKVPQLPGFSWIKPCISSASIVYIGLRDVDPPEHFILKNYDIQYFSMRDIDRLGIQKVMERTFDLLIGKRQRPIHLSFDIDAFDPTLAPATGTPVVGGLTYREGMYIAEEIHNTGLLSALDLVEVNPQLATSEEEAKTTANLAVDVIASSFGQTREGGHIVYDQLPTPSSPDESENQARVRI
Kind of assay: in vitro enzyme assay to detect the production of urea directly proportional to the activity of Arginase II. Note: in the data most compounds retested in dose-response had high values. It is filed as functional. As to conditions: 33.3 µM.

For assay [6], the target named is T3, Proteasome subunit beta (Trypanosoma cruzi) (UniProt O96673).
T3 sequence (whole entry): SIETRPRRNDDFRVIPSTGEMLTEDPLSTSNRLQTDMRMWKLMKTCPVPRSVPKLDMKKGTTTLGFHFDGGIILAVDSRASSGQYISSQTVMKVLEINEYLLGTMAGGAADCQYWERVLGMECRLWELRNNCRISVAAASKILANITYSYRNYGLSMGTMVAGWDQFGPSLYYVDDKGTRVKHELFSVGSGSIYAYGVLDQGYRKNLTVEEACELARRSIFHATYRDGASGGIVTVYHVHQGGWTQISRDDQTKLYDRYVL
Kind of assay: Trypanosoma cruzi proteasome chymotrypsin-like activity (TcProtChymo) assay. Note: in the data most compounds retested in dose-response had high values. It is filed as functional. As to conditions: 9.37 µM.

The species named for a further assay is Homo sapiens. Kind of assay: To identify inhibition of the IFN signalling (Jak-Stat) pathway via expression of an eGFP reporter gene under the control of an IFN-stimulated response element (ISRE) containing MxA promoter. The class given is functional. Particulars: 30 µM. Background: A reporter such as luciferase makes a cellular process visible.
Assay [7] has as its target T4, Tyrosyl-tRNA synthetase, putative (Trypanosoma cruzi (strain CL Brener)) (UniProt Q4DSP6).
T4 sequence (whole entry): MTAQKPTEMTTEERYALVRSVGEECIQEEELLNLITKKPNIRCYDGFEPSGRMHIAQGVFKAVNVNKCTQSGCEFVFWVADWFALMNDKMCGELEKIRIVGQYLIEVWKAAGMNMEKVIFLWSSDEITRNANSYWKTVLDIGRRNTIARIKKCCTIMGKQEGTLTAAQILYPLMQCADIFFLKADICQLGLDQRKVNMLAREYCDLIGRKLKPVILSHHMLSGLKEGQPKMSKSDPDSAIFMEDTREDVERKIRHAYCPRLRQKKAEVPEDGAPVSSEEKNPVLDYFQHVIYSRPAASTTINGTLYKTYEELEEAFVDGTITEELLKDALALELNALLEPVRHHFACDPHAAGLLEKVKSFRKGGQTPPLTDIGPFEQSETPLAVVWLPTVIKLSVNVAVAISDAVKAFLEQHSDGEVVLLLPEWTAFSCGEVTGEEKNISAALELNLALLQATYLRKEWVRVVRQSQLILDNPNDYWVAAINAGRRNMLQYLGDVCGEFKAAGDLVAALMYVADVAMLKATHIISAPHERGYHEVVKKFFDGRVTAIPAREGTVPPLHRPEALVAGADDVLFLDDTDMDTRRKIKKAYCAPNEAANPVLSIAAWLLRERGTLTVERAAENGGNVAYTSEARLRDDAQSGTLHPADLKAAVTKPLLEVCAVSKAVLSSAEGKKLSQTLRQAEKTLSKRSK
Nature of the assay: Trypanosoma cruzi tyrosyl tRNA synthetase (TcYRS) _High Tyrosine SOP. Note: in the data most compounds retested in dose-response had high values. The class given is functional. Particulars: 30 µM.

Assay [8] has as its target T4, Tyrosyl-tRNA synthetase, putative (Trypanosoma cruzi (strain CL Brener)). Kind of assay: Trypanosoma cruzi tyrosyl tRNA synthetase (TcYRS) SOP. The class given is functional. As to conditions: 30 µM.
Assay [9] concerns the target Chromo domain-containing protein 1 (Saccharomyces cerevisiae (strain ATCC 204508 / S288c) (Baker's yeast)) (UniProt P32657). Nature of the assay: ScCHD-1 Enzyme Inhibition Assay. Note: in the data most compounds retested in dose-response had high values. The class given is functional. As to conditions: 30 µM.

Structures are written as SMILES. For some of these results: Entries with a potency or affinity are not part of this list.

Chain of Chromo domain-containing protein 1 (Saccharomyces cerevisiae (strain ATCC 204508 / S288c) (Baker's yeast)) (P32657 whole entry, the tested form may be a part): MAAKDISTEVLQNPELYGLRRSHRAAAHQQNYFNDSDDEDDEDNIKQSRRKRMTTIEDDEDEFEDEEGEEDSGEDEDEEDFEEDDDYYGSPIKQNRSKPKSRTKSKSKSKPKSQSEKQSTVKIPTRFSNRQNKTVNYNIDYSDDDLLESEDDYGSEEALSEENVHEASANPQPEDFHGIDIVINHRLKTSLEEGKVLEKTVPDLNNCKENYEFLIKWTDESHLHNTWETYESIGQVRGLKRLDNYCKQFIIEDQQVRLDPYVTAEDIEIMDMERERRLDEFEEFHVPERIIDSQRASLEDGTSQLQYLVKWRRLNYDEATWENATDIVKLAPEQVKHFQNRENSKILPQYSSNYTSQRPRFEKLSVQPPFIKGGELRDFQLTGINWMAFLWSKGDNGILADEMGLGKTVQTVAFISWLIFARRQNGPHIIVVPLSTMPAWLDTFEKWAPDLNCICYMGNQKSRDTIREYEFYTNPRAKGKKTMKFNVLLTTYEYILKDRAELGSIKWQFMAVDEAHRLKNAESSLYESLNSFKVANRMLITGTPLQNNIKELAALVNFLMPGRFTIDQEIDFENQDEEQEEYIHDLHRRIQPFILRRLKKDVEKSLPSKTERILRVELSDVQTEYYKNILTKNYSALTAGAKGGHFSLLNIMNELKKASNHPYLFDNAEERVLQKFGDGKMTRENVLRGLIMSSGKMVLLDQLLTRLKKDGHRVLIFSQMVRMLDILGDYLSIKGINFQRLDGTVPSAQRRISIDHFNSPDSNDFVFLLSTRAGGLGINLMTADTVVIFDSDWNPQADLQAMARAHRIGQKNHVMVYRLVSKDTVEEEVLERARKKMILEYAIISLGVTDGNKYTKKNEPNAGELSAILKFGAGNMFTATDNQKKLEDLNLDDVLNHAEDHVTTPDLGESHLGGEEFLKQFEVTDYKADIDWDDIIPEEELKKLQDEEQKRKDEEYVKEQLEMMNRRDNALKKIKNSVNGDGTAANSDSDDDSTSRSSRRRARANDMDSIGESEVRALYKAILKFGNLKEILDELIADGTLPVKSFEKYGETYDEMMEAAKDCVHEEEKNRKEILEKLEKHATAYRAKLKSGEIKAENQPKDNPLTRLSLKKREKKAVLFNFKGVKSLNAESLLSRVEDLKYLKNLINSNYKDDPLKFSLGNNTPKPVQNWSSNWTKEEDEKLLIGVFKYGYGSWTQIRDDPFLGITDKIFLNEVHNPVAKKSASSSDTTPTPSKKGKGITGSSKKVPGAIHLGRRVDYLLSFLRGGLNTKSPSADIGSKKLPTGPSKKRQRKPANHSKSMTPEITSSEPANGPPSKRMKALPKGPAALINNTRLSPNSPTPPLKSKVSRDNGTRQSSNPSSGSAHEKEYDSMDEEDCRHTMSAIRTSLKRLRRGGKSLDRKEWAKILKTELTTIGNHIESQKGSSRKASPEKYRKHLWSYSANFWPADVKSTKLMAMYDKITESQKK
Chain of Protein translocase subunit SecA (Escherichia coli (strain K12)) (P10408 whole entry): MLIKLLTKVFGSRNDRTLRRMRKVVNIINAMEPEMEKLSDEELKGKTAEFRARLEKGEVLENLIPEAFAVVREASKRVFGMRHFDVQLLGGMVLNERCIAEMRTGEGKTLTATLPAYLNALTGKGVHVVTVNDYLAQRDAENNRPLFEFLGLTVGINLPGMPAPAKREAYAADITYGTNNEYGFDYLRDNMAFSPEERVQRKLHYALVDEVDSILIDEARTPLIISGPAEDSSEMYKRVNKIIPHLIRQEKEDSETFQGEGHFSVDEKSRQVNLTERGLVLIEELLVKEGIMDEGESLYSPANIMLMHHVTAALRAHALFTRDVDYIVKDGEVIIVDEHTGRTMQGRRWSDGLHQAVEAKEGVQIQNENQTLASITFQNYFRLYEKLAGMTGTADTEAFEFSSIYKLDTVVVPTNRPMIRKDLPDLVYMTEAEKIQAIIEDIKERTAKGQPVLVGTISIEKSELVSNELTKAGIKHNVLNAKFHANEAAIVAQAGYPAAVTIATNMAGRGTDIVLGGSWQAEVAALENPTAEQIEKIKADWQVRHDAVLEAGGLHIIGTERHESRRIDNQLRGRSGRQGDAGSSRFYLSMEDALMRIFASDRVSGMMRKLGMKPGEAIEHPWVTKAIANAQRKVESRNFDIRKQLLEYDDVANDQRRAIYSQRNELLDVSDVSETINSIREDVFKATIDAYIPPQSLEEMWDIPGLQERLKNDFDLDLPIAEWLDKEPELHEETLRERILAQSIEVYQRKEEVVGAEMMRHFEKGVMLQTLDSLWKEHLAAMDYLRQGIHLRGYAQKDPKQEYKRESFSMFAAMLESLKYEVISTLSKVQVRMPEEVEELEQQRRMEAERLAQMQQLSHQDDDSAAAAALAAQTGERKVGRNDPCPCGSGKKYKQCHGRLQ
Chain of Sialic acid-binding Ig-like lectin 9 (Homo sapiens) (Q9Y336 whole entry): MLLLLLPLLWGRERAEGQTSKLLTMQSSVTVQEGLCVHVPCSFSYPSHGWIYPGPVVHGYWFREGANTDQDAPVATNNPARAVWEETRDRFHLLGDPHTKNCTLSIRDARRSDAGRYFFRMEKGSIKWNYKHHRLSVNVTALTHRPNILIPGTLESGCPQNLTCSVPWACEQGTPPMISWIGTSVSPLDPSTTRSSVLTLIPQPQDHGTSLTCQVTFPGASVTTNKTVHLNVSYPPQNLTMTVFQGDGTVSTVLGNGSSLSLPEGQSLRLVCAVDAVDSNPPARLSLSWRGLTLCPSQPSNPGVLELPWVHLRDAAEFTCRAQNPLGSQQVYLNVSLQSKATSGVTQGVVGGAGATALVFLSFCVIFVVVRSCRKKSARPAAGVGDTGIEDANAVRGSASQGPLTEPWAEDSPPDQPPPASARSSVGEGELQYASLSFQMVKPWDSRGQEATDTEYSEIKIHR

As for `Cc1ccc(N2CCCN(C(=O)C3(C#N)CCCCC3)CC2)nn1`, the Percent Effect in assay [1] is -6.11%; in [2], 5.26%; in assay [3] it was -4.48%; in [4] it was 3.79%; with Trypanosoma cruzi, 6.39%; in assay [5] it was 1.53%. Moreover, the Percent Effect in assay [6] is 0.668%; in the assay filed under Homo sapiens, -2.34%; in assay [7], 5.39%; in assay [8], 0%; in assay [9], -14.5%.
Take `CC(C)(C)C(=O)NCCc1ccn(-c2ccccc2)n1`: the Percent Effect in assay [1] is -5.41%; in assay [2], 13.9%; in assay [3], 0.882%; in assay [4], 2.89%; with Trypanosoma cruzi it was -0.923%; in assay [5], 4.09%. The Percent Effect in assay [6] was 8.92%; in the assay listed under Homo sapiens it was 2.37%; in assay [7], 4.17%; in [8], 17.7%; in assay [9], -30%.
For `O=S(=O)(C1CC1)N1CCOCC2(CCN(c3ccccn3)C2)C1` (stereo not drawn), the Percent Effect in assay [1] was -6.13%; in assay [2], 1.33%; in assay [3], 15.1%; in assay [4], -7.58%; in the assay with Trypanosoma cruzi it was -5.7%; in [5], -6.51%. The Percent Effect was 7.21% in assay [6]; 3.01% in the assay filed under Homo sapiens; -6.35% in assay [7]; -5.13% in assay [8]; -5.08% in assay [9].
With `Cc1noc([C@@H]2CCCN2C(=O)C2CCN(C(=O)C3CCC3)CC2)n1`, the Percent Effect in [1] is -2.73%; in assay [2], 5.48%; in assay [3], 27.2%; in [4], -1.91%; in the assay with Trypanosoma cruzi, -6.27%; in assay [5], 0.909%. In addition, the Percent Effect in [6] worked out at 11.7%; in the assay listed under Homo sapiens, 27.9%; in [7], 0%; in assay [8], 5%; in assay [9] it was 98.2%.
For `Cn1ccnc1CN1CCCN(C(=O)c2ccc(Cl)o2)CC1`, the Percent Effect in assay [1] was -4.86%; in [2], 0%; in [3], -1.55%; in [4], 4.15%; with Trypanosoma cruzi, 1.4%; in [5] it was 1.44%. In addition, the Percent Effect in assay [6] is 3.13%; in the assay filed under Homo sapiens it was -16.8%; in assay [7] it was 2.46%; in assay [8] it was 1.24%; in [9] it was 0.744%.
`CN(CC1COc2ccccc2O1)C(=O)NCCCn1cncn1` (stereo not drawn): the Percent Effect was -0.909% in [1]; 18.4% in assay [2]; 0.582% in [3]; 5.7% in assay [4]; 2.63% in the assay on Trypanosoma cruzi; 2.3% in assay [5]. In addition, the Percent Effect in assay [6] was 6.52%; in the assay listed under Homo sapiens, 8.47%; in [7], 6.37%; in assay [8] it was 24.4%; in [9], -11.6%.
Consider `O=C(Cc1ccc2c(c1)OCCO2)NC1CCN(CC(F)F)CC1`, for which the Percent Effect was -6.42% in [1]; 7.79% in assay [2]; 6.85% in assay [3]; 8.97% in assay [4]; -3% with Trypanosoma cruzi; 0% in assay [5]. Besides, the Percent Effect in [6] is 6.93%; in the assay filed under Homo sapiens, -4.72%; in assay [7], 3.88%; in assay [8] it was 9.76%; in assay [9], -6.97%.
In the case of `CN1C[C@H]2CCN(C(=O)NC3CCCC3)CC[C@H]2S1(=O)=O`, the Percent Effect in [1] is 1.67%; in [2], -4%; in assay [3], 10.5%; in [4], -0.732%; in the assay with Trypanosoma cruzi, -5.7%; in [5] it was 29.4%. Moreover, the Percent Effect is 4.62% in assay [6]; -1.7% in the assay listed under Homo sapiens; 1.06% in assay [7]; -2.56% in assay [8]; -5.65% in [9].
